Compound activity: PubChem BioAssay, National Center for Advancing Translational Sciences (NCATS)
This is a sample that favours compounds with a hit; in the whole collection about 11% have one here.
PNC inhibitor: perinucleolar compartment assembly inhibition; PC3M PTB-GFP, PNC prevalence imaging, 16 h; active compounds read low; activity change (PNC), negative = inhibition, % at 10 µM; actives 3.1% (n = 140,000);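 active = readout at or below -70, meaning at least 70% loss of cells showing the perinucleolar compartment, a nuclear body marking cancer cells; inconclusive = readout between -30 and a set limit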;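 note: plate controls were DMSO wells for no effect and camptothecin positive control wells for full effect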
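PC3M cells stably expressing PTB-GFP, 750–1000 cells/well, treated 16 h at 37 °C with compound (23 nl of library stock), in duplicate. After paraformaldehyde fixation and Hoechst stain, imaged at 20x; PNC prevalence scored by image analysis.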
KDM4E inh: inhibitors of human JMJD2E histone demethylase. B2RXH2. JMJD2E catalytic domain, FDH-coupled NADH fluorescence (FDH is formaldehyde dehydrogenase). Potency, µM (top dose mostly 57.1 µM), inactives show at the top dose activity change, negative = inhibition, actives largely listed as inhibitors. actives 1.6% (n = 230,000). AID 2147;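 note: potency is the fitted concentration of half-maximal effect; 0% = wells with enzyme and -100% = buffer wells without enzyme; nearly all actives have a fitted effect of over 50% in size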
ALDH1A1 inh: inhibitors of human aldehyde dehydrogenase 1A1 | AID 1030 | Potency, µM (doses to about 75.3 µM), for inactives: at the highest dose activity, negative = inhibition, most hits filed as inhibitors | P00352 | Purified ALDH1A1, NADH fluorescence, propionaldehyde substrate | actives 7.3% (n = 220,000);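 note: potency is the fitted concentration of half-maximal effect; plate controls were no enzyme wells and a reference inhibitor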
HPGD inh: HPGD (human) dehydrogenase inhibition; P15428; purified HPGD, NADH fluorescence kinetic, PGE2 substrate; Potency, µM, inactives show at the top dose activity change, negative = inhibition, usual class: inhibitors; actives 4.3% (n = 150,000); AID 894; note: potency is the fitted concentration of half-maximal effect
Target sequence (P15428 whole entry, looked up): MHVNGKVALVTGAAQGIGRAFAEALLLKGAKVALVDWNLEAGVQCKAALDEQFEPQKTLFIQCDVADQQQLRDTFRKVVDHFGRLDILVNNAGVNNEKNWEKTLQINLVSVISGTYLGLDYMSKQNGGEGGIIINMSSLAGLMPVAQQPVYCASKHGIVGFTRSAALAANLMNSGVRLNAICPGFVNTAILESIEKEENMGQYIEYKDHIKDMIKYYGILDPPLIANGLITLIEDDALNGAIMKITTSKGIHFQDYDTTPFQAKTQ
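20 nM HPGD preincubated 15 min at room temperature with compound in 50 mM Tris-HCl pH 8, 0.01% Tween 20. Started with 1 mM NAD+ and 30 uM prostaglandin E2; NADH fluorescence (360/450 nm) read 5 times over 30-s intervals, last minus first.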
Starred values were filed as active, the others as inactive; ? = inconclusive; / = no result given; [ ] = another dose, or the depositor's remark. Unless noted, calls come from the whole dose curve; as a rule, active = well fitted inhibition curve with a large enough effect (not every such curve was filed as active); inconclusive = small, poorly fitted or top-dose-only effect, or another doubt; inactive = no such curve, though single readings can be large or run the other way. Unless noted, % is set by controls: 0 for no effect and ±100 for the full control effect.

SMILES	PNC inhibitor	KDM4E inh	ALDH1A1 inh	HPGD inh
Fc1cccc(Cc2noc(CN3CCC(c4ccncc4)CC3)n2)c1	/	2.9%	-3.7%	/
CCCCP(=O)(CCCC)Cc1ccccc1	-0.2	-3.1%	4.1%	-3.3%
Cc1cc(C(=O)N/N=C/c2cc([N+](=O)[O-])ccc2O)c2ccccc2n1	-7.7	28.2µM*	-0.2%	-15.6%
O=C(OC(C(=O)NCc1ccc2c(c1)OCO2)c1ccccc1F)c1ccco1 (stereo not given)	13.1	1.0%	1.58µM*	?
Nc1ccc(N2CCN(C(=O)c3ccco3)CC2)cc1	?	-20.0%	?	0.3%
CC(=O)OC[C@@H]1O[C@H](C/C=N\O[C@@H](C)CN2CCCCc3nc(C)c(C)cc32)C=C[C@@H]1OC(C)=O	/	/	-7.5%[13.5 µM]	/
O=C(NC1CCCc2ccccc21)C1CCN(C(=O)c2sccc2-n2cccc2)CC1 (stereo not given)	8.3	-6.7%	1µM*	0.6%
CC(CC(=O)Nc1ccccc1C(F)(F)F)c1ccccc1 (stereo not given)	?	2.1%	6.9%	-23.8%
O=C1NC(=S)N/C1=C/c1cc([N+](=O)[O-])ccc1O	30.9	7.2%	5.01µM*	?
CCC(=NCCc1c(C)[nH]c2ccc(OC(F)(F)F)cc12)C1=C(O)CC(c2ccccc2)CC1=O (stereo not given)	/	4.5%	0.2%	/
CNC(=O)COC(=O)c1ccccc1Nc1ccccc1	/	28.7%	5.9%	/
O=C(O)c1ccc(Cl)c(S(=O)(=O)Nc2ccccc2F)c1	/	/	1.2%	-6.9%
CCn1c(SCC(=O)c2ccccc2)nnc1-c1cc2cc(Br)ccc2o1	13.3	-14.6%	?	-20.7%
C[C@H]1OC(OC2C(O)[C@@H](O)C(OC3C(O)[C@@H](O)C(O)O[C@@H]3CO)O[C@@H]2CO)[C@H](O)C(O)C1N[C@H]1C=C(CO)[C@@H](O)[C@H](O)C1O (stereo not given in full)	/	/	9.1%	-6.5%
c1cncc(-c2nc(-c3ccco3)cs2)c1	9.2	-28.6%	1.26µM*	?
COc1ccc(OC)c(NC(=O)CS(=O)(=O)c2ccccc2)c1	-4.3	6.3%	?	5.4%
O=C(N/N=C/c1c(O)n(-c2ccccc2Cl)c(=O)c2ccccc12)c1cccnc1	/	?	14.1µM*	/
S=C(NCCSCc1c(Cl)cccc1Cl)Nc1ccccc1	-28.6	0.9%	?	25.1µM*
COc1cccc(-c2c(C#N)c(N)nc3c2c(=O)nc2sccn23)c1	/	-4.4%	6.8%	/
CCCc1[nH]n(-c2nc3ccccc3s2)c(=O)c1C=NCC(C)C	0.4	0.4%	12.6µM*	-16.5%
O=C(N/N=C/c1ccc(N2CCOCC2)c([N+](=O)[O-])c1)c1ccc(F)cc1	8.5	2.7%	5.01µM*	-15.1%
NC1=NC2C(N=C(Br)N2[C@@H]2O[C@H]3COP(=O)(O)O[C@@H]3[C@@H]2O)C(=O)N1 (stereo not given in full)	/	/	8.9%	/
COCCCNC(=O)CN(C1CCCCC1)S(=O)(=O)c1ccc(C)cc1	-13.9	0.6%	14.1µM*	-2.2%
COc1ccc(/C(O)=C2/C(=O)C(=O)N(CCN3CCOCC3)C2c2ccc(C)cc2)cc1 (stereo not given)	44.6	-3.6%	?	-10.5%
COC(=O)Cn1c(=NC(=O)c2nc3ccccc3s2)sc2cc(S(C)(=O)=O)ccc21	6.1	?	?	?
SMILES	PNC inhibitor	KDM4E inh	ALDH1A1 inh	HPGD inh
O=C(CNc1ccc2c(c1)OCO2)N/N=C\c1cn(Cc2ccc(F)cc2)c2ccccc12	-16.0	1.3%	2µM*	-18.5%
CC1(C)CC(=O)C(/C=N/c2ccccn2)=C(O)C1	-17.0	5.7%	14.1µM*	-18.4%
CCOc1ccc(N2C(=O)CSC2c2ccncc2)cc1 (stereo not given)	-100.0*	4.0%	-5.2%	-9.7%
CC1(C)CC(=O)c2sc(NC(=O)C3COc4ccccc4O3)nc2C1 (stereo not given)	?	?	15.8µM*	-16.9%
Cc1nn2c(-c3ccncc3)ccnc2c1Br	/	9.5%	-0.7%	/
O=C1C[C@H]2OCC=C3CN4CC[C@@]5(C(=O)O)[C@H](N1)C2[C@H]3C[C@H]45 (stereo not given in full)	/	/	-5.1%[13.5 µM]	-0.6%
COc1ccc(OC)c(-n2c(CN3CCC(C(N)=O)CC3)nc3ccccc3c2=O)c1	?	3.7%	20µM*	-8.1%
O=[N+]([O-])c1cc2c(cc1/C=N/Nc1nc(N3CCCC3)nc(N3CCCC3)n1)OCO2	?	7.1%	3.5%	-17.0%
COc1ccc(Cl)cc1NC(=O)CN(C(=O)c1ccco1)C1CCCCC1	34.1	5.2%	0.0398µM*	-16.0%
CN(C)c1nc2c(c(=O)[nH]c(=O)n2C)n1Cc1ccccc1Br	68.4	7.7%	7.7%	17.8µM*
CCC(C)OC(=O)c1[nH]c2c(c1C)C(=O)CC(c1ccc(N(C)C)cc1)C2 (stereo not given)	-22.7	-0.4%	3.55µM*	-13.3%
C[C@H](NC(=O)c1ccc(Cl)c(Cl)c1)c1ccc(-c2ccccc2)cc1	/	/	5.3%[13.5 µM]	-9.8%
O=C1OCCN1C(=O)[C@H]1[C@H](c2ccc([N+](=O)[O-])cc2)C(c2ccc(F)cc2)=NN1c1ccc(Br)cc1	/	/	6.6%[50.4 µM]	-14.2%
Cc1ccc(CN2CCNC(=O)C2CC(=O)O)o1 (stereo not given)	-13.0	-5.1%	-12.9%	-4.0%
COc1ccc(C(=O)NCC(=O)N/N=C/c2cccc(OC(=O)c3ccco3)c2)cc1OC	/	3.7%	5.2%	/
